Experimental data taken from PubChem BioAssay (NCATS).
Results filed as inconclusive are left out. Where a call stands in place of a potency, no number is given. Active and inactive are the calls of the source. The call rests on the fitted dose curve; in most records, active means well fitted curve in the direction sought with a large enough effect; inconclusive means small, poorly fitted or top-dose-only effect, or another doubt; inactive means no such curve, though single readings can be large; an effect the other way counts as inactive or inconclusive.

How the values were obtained:
[1] = biological target: Phospholipid hydroperoxide glutathione peroxidase GPX4 (Homo sapiens) (UniProt P36969); assay: Primary qHTS Assay for Inhibitors of Recombinant Selenoprotein Glutathione Peroxidase 4 (GPX4) (AID 1845192); further: nearly all actives have a fitted effect of over 65% in size; further: potency means the concentration at half of the fitted maximal effect
Summary of the method: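 NADPH consumption, followed by fluorescence at 340/450 nm between 0 and 15 min, reports GPX4 activity via coupled glutathione reductase (100 nM). Enzyme 200 nM was pre-exposed to compound 30 min; 0.5 mM cumene hydroperoxide and 1 mM GSH served as substrates.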

[2] = biological target: Glutathione peroxidase 1 (Homo sapiens) (UniProt P07203); assay: Primary qHTS Assay for Inhibitors of Recombinant Selenoprotein Glutathione Peroxidase 1 (GPX1) (AID 1845191); further: nearly all actives have a fitted effect of over 65% in size; further: potency means the concentration at half of the fitted maximal effect
Summary of the method: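 10 nM GPX1 + cpd, 30 min RT; start w/ 1 mM GSH, 0.5 mM cumene hydroperoxide, 0.5 mM NADPH, 100 nM GR, 0.01% BSA; buffer 50 mM Tris-HCl pH 7.5, 2 mM EDTA, 150 mM NaCl; Fl 340/450, 0 & 15 min.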

[3] = biological target: Luciferin 4-monooxygenase (Photinus pyralis) (UniProt P08659); assay: Primary firefly luciferase (FLuc) qHTS assay for identification of artifact compounds. (AID 1845220); conditions: outcome: dose series up to 54.1 µM; further: nearly all actives have a fitted effect of over 60% in size
Summary of the method: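 Compounds sat 15 min at room temperature with 10 uM luciferin and 10 uM ATP (pH 7.6 Tris acetate). Firefly luciferase (10 nM final) was then added, and luminescence was read 5 min later. Data normalized to no-enzyme and DMSO controls were Hill-fitted.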

[4] = Primary fluorescence-based thiol-reactive (MSTI) qHTS assay for identification of artifact compounds. (AID 1845221);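 further: series mostly up to about 54 µM; thiol-reactive compounds lower the probe fluorescence signal; nearly all actives have a fitted effect of over 65% in size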
Summary of the method: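 In PBS pH 7.4 with 2% DMSO, each compound met 4 uM MSTI for one hour at ambient temperature, shielded from light, before fluorescence detection.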

[5] = tested on: Nanoluciferase (engineered Oplophorus gracilirostris luciferase); assay: Primary Nanoluciferase (NLuc) qHTS assay for identification of artifact compounds. (AID 1845222); further: series mostly up to about 54 µM
Summary of the method: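 Luminescence from secreted NLuc (filtered, 1:55-diluted S16 cell medium) read 5 min after Nano-Glo substrate; compounds preincubated 15 min, RT. Hill fits of inhibition normalized to DMSO and no-enzyme.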

[6] = Primary redox qHTS assay for identification of artifact compounds. (AID 1845223)
Summary of the method: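 Amplex Red (25 uM) and HRP (250 mU/mL) in HBSS, with compounds for 15 min, then 250 uM DTT for 30 min, room temperature, dark. Fluorescence 525/598 nm read; normalized to DMSO and 10 uM DA3003; Hill fit.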

Glutathione peroxidase 1 (Homo sapiens), sequence (P07203 whole entry, looked up): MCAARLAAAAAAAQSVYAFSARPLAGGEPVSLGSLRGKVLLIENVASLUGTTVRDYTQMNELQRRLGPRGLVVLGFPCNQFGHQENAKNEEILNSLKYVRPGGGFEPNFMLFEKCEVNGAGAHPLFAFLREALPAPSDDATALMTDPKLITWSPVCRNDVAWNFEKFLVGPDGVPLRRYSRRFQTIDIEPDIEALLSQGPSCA
Phospholipid hydroperoxide glutathione peroxidase GPX4 (Homo sapiens), sequence (P36969 whole entry, looked up): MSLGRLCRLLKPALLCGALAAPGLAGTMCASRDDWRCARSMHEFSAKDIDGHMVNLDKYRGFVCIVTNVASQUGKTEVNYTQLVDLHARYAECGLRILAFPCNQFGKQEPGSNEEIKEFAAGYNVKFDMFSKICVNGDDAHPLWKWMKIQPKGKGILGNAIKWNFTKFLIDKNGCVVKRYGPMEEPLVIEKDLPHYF

With `CC(=O)OCC1=C(C(=O)O)N2C(=O)[C@@H](NC(=O)CSc3ccncc3)[C@H]2SC1` as the compound, how does the Potency [1] read?
The Potency was “inactive”.

Which Potency [2] does the source give for `CCN1CCN(C(=O)N[C@@H](C(=O)N[C@@H]2C(=O)N3C(C(=O)O)=C(CSc4nnnn4C)CS[C@H]23)c2ccc(O)cc2)C(=O)C1=O` here?
The Potency was 11.4 µM (active).

And the Potency [1]?
Its Potency is “inactive”.

With `Nc1ccc(C(=O)NCC(=O)O)cc1` as the compound, how does the Potency [1] read?
Its Potency is “inactive”.

For `C#C[C@]1(O)CC[C@H]2[C@@H]3[C@H](C)CC4=C(CCC(=O)C4)[C@H]3CC[C@@]21C`, which Potency [2] is on record?
Its Potency is “inactive”.

And the Potency [1]?
The Potency was “inactive”.

What does the source list for `N[C@H](C(=O)O)[C@@H](O)c1ccc(O)c(O)c1`?
Potency [2]: inactive; Potency [1]: inactive

Which Potency [2] does the source give for `CCOC(=O)Nc1ccc2c(c1)N(C(=O)CCN1CCOCC1)c1ccccc1S2` here?
The Potency was “inactive”.

What about the Potency [1] of the same compound?
The Potency was “inactive”.

Which Potency [2] does the source give for `O=S(=O)(O)c1ccc(O)cc1` here?
Its Potency is “inactive”.

And the Potency [1]?
Its Potency is “inactive”.

What does the source list for `Clc1cccc(C(c2ccc3nc[nH]c3c2)n2ccnc2)c1` (stereo not given)?
Potency [2]: inactive; Potency [1]: inactive

For `CC(=C(CCOC(=O)C(C)C)SSC(CCOC(=O)C(C)C)=C(C)N(C=O)Cc1cnc(C)nc1N)N(C=O)Cc1cnc(C)nc1N`, which Potency [1] is on record?
Its Potency is “inactive”.

For `O=C(Nc1ccccc1)OCC(CN1CCCCC1)OC(=O)Nc1ccccc1` (stereo not given), which Potency [1] is on record?
Its Potency is “inactive”.

Which Potency [2] does the source give for `NS(=O)(=O)c1cc(C(=O)O)cc(N2CCCC2)c1Oc1ccccc1` here?
Its Potency is “inactive”.

What about the Potency [1] of the same compound?
The Potency was “inactive”.

Which Potency [2] does the source give for `O=C(CCCN1CC=C(n2c(=O)[nH]c3ccccc32)CC1)c1ccc(F)cc1` here?
Its Potency is “inactive”.

And the Potency [1]?
Its Potency is “inactive”.

What about the outcome [3] of the same compound?
The outcome was “inactive”.

What about the outcome [4] of the same compound?
Its outcome is “inactive”.

And the outcome [5]?
Its outcome is “inactive”.

What about the outcome [6] of the same compound?
Its outcome is “inactive”.

Which results are given for `CCOc1ccc(NC(C)=O)cc1`?
Potency [2]: inactive; Potency [1]: inactive

With `Nc1nc(-c2ccccc2)c(Br)c(=O)[nH]1` as the compound, how does the Potency [1] read?
Its Potency is “inactive”.

With `CCC1Nc2cc(Cl)c(S(N)(=O)=O)cc2S(=O)(=O)N1` (stereo not given) as the compound, how does the Potency [1] read?
Its Potency is “inactive”.

For `C=C[C@H]1CN2CC[C@H]1C[C@H]2[C@H](O)c1ccnc2ccc(OC)cc12`, which Potency [2] is on record?
The Potency was “inactive”.

And the Potency [1]?
Its Potency is “inactive”.

And the outcome [3]?
The outcome was “inactive”.

What about the outcome [4] of the same compound?
The outcome was “inactive”.

And the outcome [5]?
The outcome was “inactive”.

And the outcome [6]?
The outcome was “inactive”.

With `C=C1c2cccc(O)c2C(O)=C2C(=O)[C@]3(O)C(O)=C(C(N)=O)C(=O)[C@@H](N(C)C)[C@@H]3[C@@H](O)[C@H]12` as the compound, how does the Potency [1] read?
The Potency was 11.2 µM (active).

What does the source list for `CCN(CC)CCOc1ccccc1C(=O)CCc1ccccc1`?
Potency [2]: inactive; Potency [1]: inactive

For `CCN1CCCC(OC(=O)C(c2ccccc2)c2ccccc2)C1` (stereo not given), which Potency [1] is on record?
The Potency was “inactive”.

With `Cc1c(-c2ccccc2)oc2c(C(=O)OCCN3CCCCC3)cccc2c1=O` as the compound, how does the Potency [2] read?
The Potency was “inactive”.

And the Potency [1]?
The Potency was “inactive”.

Which Potency [1] does the source give for `CCOc1ccccc1C(N)=O` here?
The Potency was “inactive”.

What does the source list for `O=c1[nH]c(=O)n([C@H]2C[C@H](O)[C@@H](CO)O2)cc1F`?
Potency [2]: inactive; Potency [1]: inactive

With `NS(=O)(=O)c1ccc(Cl)c(S(N)(=O)=O)c1` as the compound, how does the Potency [2] read?
Its Potency is “inactive”.

And the Potency [1]?
The Potency was “inactive”.

With `CCCCCCCCCCCCOCCOCCOCCOCCOCCOCCOCCOCCOCCO` as the compound, how does the Potency [2] read?
Its Potency is “inactive”.

And the Potency [1]?
Its Potency is “inactive”.

With `CCCCCCCCCCCCCC(=O)OC(C)C` as the compound, how does the Potency [2] read?
Its Potency is “inactive”.

And the Potency [1]?
The Potency was “inactive”.

Which Potency [2] does the source give for `CCOc1ccccc1OCCN[C@H](C)Cc1ccc(OC)c(S(N)(=O)=O)c1` here?
Its Potency is “inactive”.

And the Potency [1]?
The Potency was “inactive”.

With `CCCCCCCCCCCCSCCOCCO` as the compound, how does the Potency [2] read?
Its Potency is “inactive”.

And the Potency [1]?
Its Potency is “inactive”.

With `CC(C)Nc1cccnc1N1CCN(C(=O)c2cc3cc(NS(C)(=O)=O)ccc3[nH]2)CC1` as the compound, how does the Potency [1] read?
Its Potency is “inactive”.

Which results are given for `Cn1c(=O)c2[nH]c(Br)nc2n(C)c1=O`?
Potency [2]: inactive; Potency [1]: inactive

What does the source list for `CCCCNc1ccc(C(=O)OCCOCCOCCOCCOCCOCCOCCOCCOCCOC)cc1`?
Potency [2]: inactive; Potency [1]: inactive

For `NC(=O)c1ccccc1O`, which Potency [1] is on record?
Its Potency is “inactive”.

With `C[C@H]1O[C@@H](O[C@H]2CC[C@@]3(C)[C@H](CC[C@@H]4[C@@H]3C[C@@H](O)[C@]3(C)[C@@H](C5=CC(=O)OC5)CC[C@]43O)C2)C[C@H](O)[C@@H]1O[C@H]1C[C@H](O)[C@H](O[C@H]2C[C@H](O)[C@H](O[C@@H]3O[C@H](CO)[C@@H](O)[C@H](O)[C@H]3O)[C@@H](C)O2)[C@@H](C)O1` as the compound, how does the Potency [2] read?
Its Potency is “inactive”.

And the Potency [1]?
The Potency was “inactive”.

Which Potency [1] does the source give for `Oc1c(Cl)cc(Cl)c(Cl)c1Cc1c(O)c(Cl)cc(Cl)c1Cl` here?
The Potency was 25.5 µM (active).

With `CC[C@]12CCCN3CCc4c(n(c5ccccc45)C(=O)C1)[C@@H]32` as the compound, how does the Potency [2] read?
The Potency was “inactive”.

What about the Potency [1] of the same compound?
Its Potency is “inactive”.

What about the outcome [3] of the same compound?
Its outcome is “inactive”.

And the outcome [4]?
The outcome was “inactive”.

What about the outcome [5] of the same compound?
Its outcome is “inactive”.

What about the outcome [6] of the same compound?
The outcome was “inactive”.

With `C[N+]1(CC2COC(c3ccccc3)(C3CCCCC3)O2)CCCCC1` (stereo not given) as the compound, how does the Potency [2] read?
The Potency was “inactive”.

What about the Potency [1] of the same compound?
Its Potency is “inactive”.

Which Potency [2] does the source give for `CCO[C@@H]1O[C@H](C(COCc2ccccc2)OCc2ccccc2)[C@H](OCc2ccccc2)[C@H]1O` (stereo not given in full) here?
Its Potency is “inactive”.

And the Potency [1]?
Its Potency is “inactive”.

Which results are given for `Cc1ccc(-c2ncc(Cl)cc2-c2ccc(S(C)(=O)=O)cc2)cn1`?
Potency [2]: inactive; Potency [1]: inactive

For `CC(=O)Nc1ccc(OC(=O)c2ccccc2OC(C)=O)cc1`, which Potency [2] is on record?
The Potency was “inactive”.

And the Potency [1]?
Its Potency is “inactive”.

Which outcome [3] does the source give for `O=C1[C@H](CC[C@H](O)c2ccc(F)cc2)[C@@H](c2ccc(O)cc2)N1c1ccc(F)cc1` here?
The outcome was “inactive”.

And the outcome [4]?
Its outcome is “inactive”.

And the outcome [5]?
The outcome was “inactive”.

What about the outcome [6] of the same compound?
The outcome was “inactive”.
